The list is not random: actives were taken first. Their share in the collection is about 16%.
DT40 TDP1 no CPT = qHTS for Inhibitors of human tyrosyl-DNA phosphodiesterase 1 (TDP1): qHTS in cells in absence of CPT; AID 686978, 2013; DT40 Tdp1-/- hTDP1 cells, no CPT, ATP luminescence, 48 h; Potency, µM (top dose mostly 46.2 µM), for inactives: at the top dose activity change, negative = growth inhibition, hits mostly inhibitors; actives 15% (n = 420,000); further: potency means the concentration at half of the fitted maximal effect; on the % scale 0 is the no-effect control and ±100 the full control effect; nearly all actives have a fitted effect of over 55% in size
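Luminescent ATP content (CellTiter-Glo) served as the growth readout. Knockout chicken DT40 cells expressing human TDP1 were exposed to compounds without camptothecin for a minimum 48 hr at 37 °C.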
uPA surface inh = qHTS for Inhibitors of Cell Surface uPA Generation | cell surface uPA generation assay, qHTS | Potency, µM (titrated, usually from 38.3 µM), without a hit: at the highest dose activity change, negative = inhibition, hits mostly inhibitors | actives 0.31% (n = 330,000); active means well fitted inhibition curve with a large enough effect; inconclusive means small, poorly fitted or top-dose-only effect; inactive means no such curve, though single readings can be large or run the other way; tested in mouse RAW 264.7 cells; further: potency means the concentration at half of the fitted maximal effect; on the % scale 0 is the no-effect control and ±100 the full control effect; nearly all actives have a fitted effect of over 55% in size
TDP1 cell CPT = qHTS for Inhibitors of human tyrosyl-DNA phosphodiesterase 1 (TDP1): qHTS in cells in presence of CPT; actives 12% (n = 420,000); chicken DT40 Tdp1-/-;hTDP1 cells + 20 nM CPT, ATP luminescence, 48 h; Potency, µM (doses to about 46.2 µM), without a hit: top-dose activity change, negative = growth inhibition, most hits filed as inhibitors; AID 686979, 2013; further: potency means the concentration at half of the fitted maximal effect; on the % scale 0 is the no-effect control and ±100 the full control effect; nearly all actives have a fitted effect of over 55% in size
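Chicken DT40 Tdp1-/- cells complemented with human TDP1, 400 cells/well, exposed to compounds plus 20 nM camptothecin for at least 48 h at 37 C; viability read as ATP content by CellTiter-Glo luminescence.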
TDP1 inh = qHTS Assay for Inhibitors of Tyrosyl-DNA Phosphodiesterase (TDP1); actives 0.28% (n = 350,000); AID 485290, 2010; recombinant TDP1, AlphaScreen DNA substrate cleavage; Tyrosyl-DNA phosphodiesterase 1 (Homo sapiens), Q9NUW8; Potency, µM (highest dose often 130 µM), inactives show at the top dose activity change, negative = inhibition, hits mostly inhibitors; further: potency means the concentration at half of the fitted maximal effect; on the % scale 0 is the no-effect control and ±100 the full control effect; nearly all actives have a fitted effect of over 40% in size
Target sequence (Q9NUW8 whole entry, looked up): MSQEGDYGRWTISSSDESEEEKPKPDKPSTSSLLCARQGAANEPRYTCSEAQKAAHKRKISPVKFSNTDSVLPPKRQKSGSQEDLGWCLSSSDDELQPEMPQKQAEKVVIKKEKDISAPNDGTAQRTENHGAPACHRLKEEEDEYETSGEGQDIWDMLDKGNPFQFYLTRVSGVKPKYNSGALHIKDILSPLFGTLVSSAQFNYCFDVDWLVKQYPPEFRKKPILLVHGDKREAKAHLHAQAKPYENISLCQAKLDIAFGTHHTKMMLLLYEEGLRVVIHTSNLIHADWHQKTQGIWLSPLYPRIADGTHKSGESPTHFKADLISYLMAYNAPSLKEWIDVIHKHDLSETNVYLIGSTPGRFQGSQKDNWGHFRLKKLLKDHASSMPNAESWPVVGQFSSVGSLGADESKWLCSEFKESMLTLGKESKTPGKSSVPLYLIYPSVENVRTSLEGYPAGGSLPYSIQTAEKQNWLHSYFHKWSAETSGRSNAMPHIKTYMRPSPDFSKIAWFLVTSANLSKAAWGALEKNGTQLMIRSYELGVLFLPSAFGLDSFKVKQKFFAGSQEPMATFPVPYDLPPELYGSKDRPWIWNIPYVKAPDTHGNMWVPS
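Here, a 5' biotin and 3' phosphotyrosine-FITC DNA oligonucleotide reports Tdp1 activity: intact substrate bridges AlphaScreen beads, while cleavage leaves a 3' phosphate and drops signal. All incubations at room temperature.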
miR-21 act = qHTS Assay for Modulators of miRNAs and/orActivators of miR-21. HeLa miR-21 FLuc reporter, luciferase, 48 h. Potency, µM (doses to about 38.3 µM), without a hit: at the highest dose activity change, positive = activation, most hits filed as activators. 340,000 tested, under 10 active. AID 2288, 2010;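 further: % of control where 0% means no effect; miR-21 action dims this reporter so a rising signal means less miR-21 action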
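Compounds were titrated across several concentrations (up to approximately 40 uM) and incubated 48 hours with HeLa miR-21-FLuc reporter cells (miR-21 target sequence downstream of FLuc, endogenous miR-21). Readout was firefly luciferase luminescence after lytic detection reagent.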
The depositor's hits bear a star; u = inconclusive; x = not tested or not shown; [ ] = another dose, or the depositor's remark. Unless noted, the call rests on the fitted dose curve; in most records, active means well fitted curve in the direction sought with a large enough effect; inconclusive means small, poorly fitted or top-dose-only effect, or another doubt; inactive means no such curve, though single readings can be large; an effect the other way counts as inactive or inconclusive.

SMILES	DT40 TDP1 no CPT	uPA surface inh	TDP1 cell CPT	TDP1 inh	miR-21 act
COc1ccc(/C=N\NC(=O)c2cc(OCC(F)(F)F)ccc2OCC(F)(F)F)cc1	u	-7.9%	u	2.8%	8.3%
Cc1ccc2nc(-c3ccccn3)c(Nc3ccccc3C)n2c1	10.3µM*	-15.8%	16.4µM*	10.5%	26.6%
COc1ccc([N+](=O)[O-])cc1NC(=O)c1ccc(N(Cc2ccccc2Cl)S(C)(=O)=O)cc1	u	-3.0%	-15.5%	4.6%	1.8%
COc1cccc(NC(CNS(=O)(=O)c2ccc(C)cc2)c2ccccc2)c1 (centres undefined)	u	x	u	-2.5%	26.2%
CCOc1cc(CNc2ncnc3nc[nH]c23)ccc1OC	25.9µM*	0.9%	u	8.7%	-10.4%
CCN(CC)c1ccc2cc(-c3nc4ccccc4n3C)c(=O)oc2c1	1.16µM*	-11.0%	0.651µM*	-3.7%	-13.2%
Cc1ccc(C=Nc2ccccc2C(=O)Nc2ccccc2)cc1	11.6µM*	-2.4%	u	1.9%	-30.3%
Cc1ccc(S(=O)(=O)N2C[C@@H]3[C@H]4CC[C@H](C4)[C@@H]3[C@@H](C)[C@@H]2c2ccn([Si](C(C)C)(C(C)C)C(C)C)c2)cc1	23.1µM*	12.9%	u	x	x
N#CC(C(=O)NC1CCCCC1)c1nc2ccccc2nc1N1CCN(c2ccc(F)cc2)CC1 (centres undefined)	x	x	x	0.0%	-1.5%
O=C(NCCCn1ccnc1)C(=O)NCC(c1cccnc1)N1CCN(c2ccccc2)CC1 (centres undefined)	-3.5%	-5.6%	-6.6%	5.3%	-7.3%
COc1ccc(OC)c(Nc2ncnc3c2cnn3-c2cccc(C)c2)c1	4.61µM*	u	5.17µM*	5.7%	7.5%
COc1cccc2sc(=NC(=O)CCS(=O)(=O)c3ccc(C)cc3)n(C)c12	20.6µM*	-1.7%	u	x	x
COc1ccc(Br)cc1CN1CCN(C(=O)c2ccc(OC)c(OC)c2)CC1	-28.4%	-0.4%	u	-13.2%	-12.8%
CC(C)(C)n1ncc2c(=O)n(CC(=O)Nc3ccccc3)cnc21	-28.3%	1.2%	-26.9%	-1.0%	-26.5%
COCCn1c(SCc2ccc(OC)c(F)c2)nc2ccccc2c1=O	20.6µM*	-5.8%	16.4µM*	-5.0%	-22.1%
COc1ccc(C(=O)N2CCOC2CNC(=O)C(=O)NCc2ccc(F)cc2)cc1 (centres undefined)	1.8%	0.5%	3.9%	3.8%	-3.4%
Cc1sc2c(c1C)c(=O)n(CCc1ccccc1)c(=O)n2Cc1ccccc1Cl	-5.1%	x	-3.9%	0.0%	-3.8%
CCOc1ccc2nc(NC(=O)c3ccoc3C)sc2c1	8.2µM*	-10.4%	9.2µM*	6.1%	-8.8%
Cc1ccc(NC(CNS(=O)(=O)c2ccc(Cl)cc2)c2ccccc2)cc1 (centres undefined)	23.1µM*	-2.5%	20.6µM*	7.6%	9.2%
CC1CCCCN1S(=O)(=O)c1ccc(C(=O)Nc2nnc(-c3ccco3)o2)cc1 (centres undefined)	25.9µM*	-6.2%	14.6µM*	4.4%	26.1%
COc1cc(-c2cc(OC)c3c(C)oc(C)c3c(=O)c2)ccc1OC(=O)c1ccccc1F	20.6µM*	x	8.2µM*	8.9%	-17.0%
COc1ccc(C2CC(=O)Nc3c2c(C)nn3-c2nc(C)cc(C)n2)c(OC)c1OC (centres undefined)	-22.4%	x	-15.7%	-3.6%	-1.1%
CCCCc1ccc(NC(=S)N2CCCC2)cc1	14.6µM*	-10.3%	11.6µM*	3.4%	-54.0%
CN1CCN(CCOc2ccc(Cc3ccccc3)cc2)CC1	4.61µM*	-5.5%	u	x	-5.5%
CN(C)c1ccc(-c2nnn(Cc3ccccc3Br)n2)cc1	u	4.1%	-20.9%	10.9%	-30.2%
SMILES	DT40 TDP1 no CPT	uPA surface inh	TDP1 cell CPT	TDP1 inh	miR-21 act
Cc1ccc(-c2cn3cccc(C)c3n2)cc1NS(=O)(=O)c1ccccc1	16.4µM*	x	25.9µM*	-2.3%	-17.2%
CCOC(=O)[C@]12CCCC=C1N(Cc1ccco1)C(=O)[C@H](CC(=O)N1CCN(C(=O)C3CC3)CC1)C2	-13.0%	x	-29.1%	x	x
CCOC(=O)N(C)c1c(CC)nc2c(OCc3ccc(S(C)(=O)=O)cc3)cccn12	-19.9%	x	-20.1%	x	x
CCN(CC)c1ccc(NC(=O)CSc2ccsc2[N+](=O)[O-])c(C)c1	18.4µM*	-1.5%	u	-2.3%	-0.8%
CNc1cncc(-c2cc(C)c(O)c(C)c2)n1	6.51µM*	x	4.11µM*	x	x
CCc1nn2c(=O)cc(COC(=O)c3cccc(NC(=O)COc4ccccc4F)c3)nc2s1	u	x	18.4µM*	-1.2%	8.4%
CCNC(=O)C1(C)CCCN(C(=O)c2cccnc2Oc2ccccc2)C1 (centres undefined)	-19.9%	x	11.7%	x	x
COCc1ccc2oc(C(=O)O)cc2c1	23.1µM*	-1.9%	11.6µM*	0.0%	-5.9%
O=C(NCc1cccs1)C1CCN(c2ccc(S(=O)(=O)N3CCOCC3)cc2Cl)CC1	2.59µM*	-14.3%	3.66µM*	3.9%	28.3%
COc1ccc(N2CCN(C(CNC(=O)C(=O)NCCc3ccccc3)c3cccnc3)CC2)cc1 (centres undefined)	16.4µM*	x	14.6µM*	-2.6%	0.6%
Cc1cc(C)c2nc(N3CCCN(C(=O)c4cnccn4)CC3)c(C#N)cc2c1	16.4µM*	-1.2%	23.1µM*	0.0%	-5.0%
COc1cccc(-c2nn(-c3ccc(C)cc3)cc2C(=O)N2CCc3cc(OC)c(OC)cc3C2)c1	u	u	18.4µM*	x	x
Cc1oc(-c2ccccc2Cl)nc1CS(=O)CC(=O)NCCCN1CC(C)CC(C)C1 (centres undefined)	21.9%	-1.6%	-17.4%	0.2%	-3.3%
CCOC(=O)[C@@H]1[C@H]2COc3ccccc3[C@@H]2N2C(=O)N(c3cccc(C)c3)C(=O)[C@@]12C	-27.4%	-6.9%	-8.4%	0.9%	x
COc1ccc(-n2nc(C(=O)Nc3cc(OC)c(OC)c(OC)c3)c(=O)n(C)c2=O)cc1	-27.7%	x	u	3.0%	1.0%
COc1cc(-c2noc(-c3ccc(N(C)C)c([N+](=O)[O-])c3)n2)cc(OC)c1OC	25.9µM*	x	20.6µM*	8.6%	u
COc1ccc(-c2nc(CCNS(=O)(=O)c3ccc4c(c3)OCCO4)cs2)cc1	16.4µM*	0.4%	18.4µM*	4.3%	5.2%
c1cc[n+](CCCC[n+]2ccccc2)cc1	9.1%	15.6%	3.4%	1.9%	-2.3%
Cc1ccc(NC(=O)c2cc(-c3ccccc3)nn2-c2ccccc2)cc1	20.6µM*	-2.2%	u	1.1%	-3.8%
